# Compound activity: PubChem, several laboratories
# Hits are enriched below; roughly 3.1% of the tested compounds scored in any of these assays.
# EP2 modulator = modulators of human EP2 prostaglandin E2 receptor. P43116. EP2-expressing cells, cAMP HTRF FRET, PGE2 co-stimulation. induction, % at 25 µM. 260,000 tested, 0.83% active. AID 940;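 active means compounds whose cAMP rise, as percent of the full-agonist control response, exceeds 60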;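 further: rat C6 glioma line stably carrying human EP2 under a CMV promoter; the protocol text gives 20 µM as final concentration; 100% = response of wells given 1 µM PGE2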
# Target sequence (P43116 whole entry, looked up): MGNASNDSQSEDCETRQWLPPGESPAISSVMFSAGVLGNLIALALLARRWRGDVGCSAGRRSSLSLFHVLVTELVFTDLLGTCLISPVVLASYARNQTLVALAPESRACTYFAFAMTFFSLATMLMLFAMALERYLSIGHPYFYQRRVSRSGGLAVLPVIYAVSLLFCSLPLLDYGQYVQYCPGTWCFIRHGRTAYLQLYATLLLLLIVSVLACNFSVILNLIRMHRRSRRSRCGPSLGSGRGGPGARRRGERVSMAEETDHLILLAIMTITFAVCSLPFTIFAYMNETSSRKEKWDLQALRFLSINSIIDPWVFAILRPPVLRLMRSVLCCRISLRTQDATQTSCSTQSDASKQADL
# EP2 antag = inhibitors of human EP2 prostaglandin E2 receptor | inhibition, % at 25 µM | P43116 | AID 1422 | 260,000 tested, 0.52% active | C6 glioma cells expressing human EP2, cAMP TR-FRET; cells stimulated with saturating PGE2;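 active means percent inhibition above 40 after rounding to a whole number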;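 further: rat C6 glioma host cells with rolipram phosphodiesterase inhibitor present; the protocol text gives 20 µM as final concentration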
# KCC2 mod = modulators of human KCC2 chloride dependent transport. KCC2 cells, thallium flux FluoZin-2 fluorescence. B-score of Tl+ flux slope (higher = more flux/activation; lower = inhibition) at 10 µM. 190,000 tested, 2.2% active. AID 1456;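 active means thallium flux slope and its plate-corrected score both differing from the plate sample mean at a set confidence after two filtering rounds, in either direction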;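 further: slope of fluorescence scaled to starting intensity during 10 to 20 s after thallium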
# S1P3 antag-1 = antagonists of human S1P3 receptor; Q99500; CHO S1P3 NFAT-BLA reporter, FRET fluorescence, antagonist mode; inhibition, % at 4.98 µM; 170,000 tested, 0.27% active;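 active means inhibition above the plate cutoff, the mean inhibition of test wells on that plate plus 3 SD, cut at about 28% in these data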;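 further: cells challenged with S1P at its EC80 of 0.8 µM; blue over green emission ratio from cleaved BLA substrate after 4 h stimulation; 0% = S1P-stimulated wells and 100% = unstimulated DMSO-only wells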
# S1P3 antag-2 = human S1P3 receptor antagonism, confirmation. shares compounds with S1P3 antag-1. CHO S1P3 NFAT-BLA reporter, FRET, antagonist mode. inhibition, % at 4.98 µM. 240 tested, 30% active. AID 1429;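 active means inhibition above the hit threshold that was computed for the earlier primary screen, cut at about 30% in these data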;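 further: 0% = S1P-stimulated wells and 100% = unstimulated DMSO-only wells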
# The depositor's hits bear a star; i = inactive; . = no result shown.
SMILES,EP2 modulator,EP2 antag,KCC2 mod,S1P3 antag-1,S1P3 antag-2
CCC(C)NC(=O)Cc1c(OC)ccc2cc(Br)ccc12 (configuration not stated),42.0,16.9,-0.684,32.7*,-0.9
Cc1cccc(CSC(=N)N)c1,10.0,9.7,1.01,-8.0,.
Cc1ccc(Cn2nnc3c(=O)[nH]c(C(=O)NCc4ccco4)nc32)cc1,4.0,2.2,-2.8,-10.9,.
COc1ccc(-c2noc(C3CCCN(C(=O)c4cccc(Cl)c4)C3)n2)cc1OC (configuration not stated),-11.3,10.3,.,.,.
CCOC(=O)C(C)Oc1cccc2c(=O)n(CC(=O)NCc3ccc(F)cc3)ccc12 (configuration not stated),-6.6,5.2,0.542,34.9*,8.2
COc1ccc(-[n+]2c(C)cc(/C=C3\Sc4ccccc4N3C)cc2C)cc1,-86.9,14.9,i,50.3*,30.2*
O=C(NC1CCCCC1)C(c1cccs1)N(Cc1ccc(F)cc1)C(=O)c1cccs1 (configuration not stated),47.5,9.9,.,.,.
COc1ccccc1-[n+]1c(C)cc(/C=C2\Sc3ccccc3N2C)cc1C,-5.8,9.1,i,56.9*,39.3*
C/C(N[O-])=C(\C)[N+]([O-])=[Co].C/C(N[O-])=C(\C)[N+]([O-])=[Co].CC(=N\[O-])/C(C)=N/[O-].CC(=N\[O-])/C(C)=N/[O-].[CH3-].[CH3-],11.3,28.7,.,.,.
O=C(c1ccc(F)cc1)[C@H]1CCCN(C(=O)c2ccco2)C1,-13.7,4.6,.,.,.
c1ccc(-c2csc3ncnc(NCC4COc5ccccc5O4)c23)cc1 (configuration not stated),24.7,12.2,1.09,36.5*,17.1
O=C1c2cccc3c(N4CCCCC4)ccc(c23)C(=O)N1c1cccc(O)c1,58.7,5.8,0.577,51.1*,45.0*
Oc1ccccc1C=NCCN=Cc1ccccc1O,33.2,9.7,-0.87,2.0,.
O=C(c1cnc2ccc3ccccc3c2c1)c1cc(F)ccc1O,-21.8,6.1,0.4,31.9*,-2.9
Cc1ccc(NC(=O)c2sc(=S)n(-c3cc(C)ccc3F)c2N)cc1,-50.3,6.3,0.871,29.6*,6.2
CCn1c(SC(C)C(=O)Nc2cccc3ccccc23)nnc1-c1ccc(O)cc1 (configuration not stated),-10.7,2.1,.,.,.
Cc1cc2c(cc1C)/C(=C/C(=O)c1ccccc1)NC(C)(C)C2,58.1,13.1,.,.,.
Cc1cc(C)nc(SCCn2c(N3CCCCC3)nc3c2c(=O)[nH]c(=O)n3C)n1,0.0,8.8,.,.,.
CN(C)c1ccc(C(=O)N2CCC(Nc3nc(C(F)(F)F)cc(=O)[nH]3)CC2)cc1,3.1,.,.,.,.
CCc1ccc(NC(=S)N(Cc2cc3cc(C)cc(C)c3[nH]c2=O)CC2CCCO2)cc1 (configuration not stated),12.2,6.4,.,.,.
Cc1cc(C(=O)CSc2nc3ccccc3c(=O)n2C)c(C)n1CC1CCCO1 (configuration not stated),-76.9,7.3,-1.09,33.4*,36.9*
CC1CC(C)CN(C(=O)Cn2nc3c4ccccc4nc(C(C)C)n3c2=O)C1 (configuration not stated),-36.0,-0.2,.,.,.
COc1ccc(Cn2nnnc2C(c2cc3cccc(C)c3[nH]c2=O)N2CCCCC2)cc1 (configuration not stated),-24.7,9.6,.,.,.
COc1ccc(C(CC(=O)c2ccc(C)cc2)Nc2ccc([N+](=O)[O-])cc2)cc1 (configuration not stated),3.5,7.5,-0.761,43.9*,79.4*
CC(C)C(NC(=O)C1C=CCN1S(C)(=O)=O)c1cccs1 (configuration not stated),-7.8,8.2,.,.,.
SMILES,EP2 modulator,EP2 antag,KCC2 mod,S1P3 antag-1,S1P3 antag-2
Cc1sc2ncnc(NCC3COc4ccccc4O3)c2c1C (configuration not stated),-0.5,10.3,-1.78,32.1*,33.0*
CCOC(=O)C(C)Oc1cccc2c(=O)n(CC(=O)NCc3ccccc3)ccc12 (configuration not stated),-16.5,8.0,0.113,37.4*,9.3
Cc1cc(C)c(C)c(S(=O)(=O)N2CCN(C(=O)CCC(=O)N3CCOCC3)CC2)c1C,25.5,6.0,0.0667,31.1*,-9.7
CCCn1c(C)cc(/C=C(\C#N)C(=O)OCC(=O)Nc2ccc(OC)c(Cl)c2)c1C,-1.4,10.0,0.0696,92.1*,-15.6
CCN1/C(=C/C=C/c2oc3ccc(-c4ccccc4)cc3[n+]2CC)Oc2ccc(-c3ccccc3)cc21,-69.1,7.2,i,31.2*,54.4*
CC(C)OC(=O)/C(=C\c1cccc2ccccc12)NC(=O)c1ccccc1,29.7,9.5,-1.49,36.9*,24.0
